The campaign covered roughly 39,000 compounds. About 1,500 (3.8%) were called active. What follows is part of a selection rich in actives, with near analogues and random picks from the rest.

We go through 46 compounds from the antibiotic and cytotoxicity screens of Wong et al. (2023).

The assay concerns HSkMC (human skeletal muscle cells). In words: cytotoxicity call (relative viability < 0.9). To be noted: 10 µM.
With `C[C@@H]1CCCCO[C@H](CN(C)Cc2ccc(C(=O)O)cc2)[C@H](C)CN([C@@H](C)CO)C(=O)c2cc(NC(=O)c3ccccc3)ccc2O1`, the cytotoxicity call is “inactive”.
Regarding `COc1ccc(S(=O)(=O)N(C)C[C@@H]2Oc3c(NC(=O)NC(C)C)cccc3C(=O)N([C@H](C)CO)C[C@@H]2C)cc1`, the cytotoxicity call is “inactive”.
For `COc1cc(CN2CCC(C(=O)N[C@@H](c3ccc(F)cc3)c3ccc4ccccc4n3)CC2)cc(OC)c1`, the cytotoxicity call was “inactive”.
For `C[C@H]1CN([C@@H](C)CO)C(=O)c2cccc(NC(=O)Nc3ccc(C(F)(F)F)cc3)c2O[C@H]1CN(C)Cc1ccc(Oc2ccccc2)cc1`, the cytotoxicity call was “active”.
For `O=C(C[C@H]1C[C@@H]2c3cc(NC(=O)Nc4ccccc4F)ccc3O[C@@H]2[C@H](CO)O1)NCc1ccc(Oc2ccccc2)cc1`, the cytotoxicity call is “active”.
With `C[C@H](CO)N1C[C@H](C)[C@@H](CN(C)S(=O)(=O)c2cn(C)cn2)Oc2ccc(NC(=O)NC3CCCCC3)cc2C1=O` the entry was “inactive”; with `CC(C)(O)C#Cc1ccc([C@H]2[C@@H](CO)N3CCCCN(S(C)(=O)=O)C[C@@H]23)cc1`, “inactive”; with `C[C@@H]1CN([C@H](C)CO)C(=O)c2cc(NC(=O)Nc3ccc(C(F)(F)F)cc3)ccc2O[C@@H]1CN(C)C(=O)Nc1ccc(F)cc1`, “active”.
Regarding `COc1ccc(NC(=O)Nc2ccc3c(c2)C(=O)N([C@@H](C)CO)C[C@H](C)[C@H](CN(C)C(=O)Nc2cccc4ccccc24)O3)cc1`, the cytotoxicity call was “inactive”.
On to `COc1cccc(S(=O)(=O)N(C)C[C@@H]2Oc3cc(Br)ccc3S(=O)(=O)N([C@@H](C)CO)C[C@@H]2C)c1`, for which the cytotoxicity call was “inactive”.
The same measure for `C[C@@H]1CN([C@@H](C)CO)C(=O)c2cccc(NS(=O)(=O)c3ccc(F)cc3)c2O[C@H]1CN(C)S(=O)(=O)c1ccc(F)cc1`: “inactive”; for `C[C@H]1CN([C@@H](C)CO)C(=O)Cc2cc(NC(=O)c3ccncc3)ccc2O[C@@H]1CN(C)S(=O)(=O)c1ccc(Cl)cc1`: “inactive”; for `C[C@@H]1CN([C@@H](C)CO)C(=O)c2cc(NC(=O)Nc3ccc(C(F)(F)F)cc3)ccc2O[C@@H]1CN(C)C(=O)Nc1ccc(C(F)(F)F)cc1`: “inactive”.
For the compound `C[C@@H]1CN([C@H](C)CO)C(=O)c2cc(NS(=O)(=O)c3ccccc3)ccc2O[C@H]1CN(C)S(C)(=O)=O`, the cytotoxicity call was “inactive”.
The same measure for `C[C@H]1CCCCO[C@H](CN(C)Cc2ccc(C(F)(F)F)cc2)[C@@H](C)CN([C@@H](C)CO)C(=O)c2cc(NS(=O)(=O)c3ccc(F)cc3)ccc2O1`: “inactive”; for `C[C@@H]1CN([C@@H](C)CO)C(=O)Cc2cc(NC(=O)Nc3ccc(F)cc3)ccc2O[C@@H]1CN(C)S(C)(=O)=O`: “inactive”; for `C[C@]12CC[C@@H]3[C@]4(C=C[C@@]5(C=C4C(=O)c4cc6ccccc6s4)C[C@@H](O)CC[C@]35C)[C@@H]1CC[C@@]2(O)CN1CCC(n2c(=O)[nH]c3ccccc32)CC1`: “inactive”.
The same measure for `C[C@H]1CN([C@@H](C)CO)C(=O)c2cccc(NC(=O)Nc3cccc4ccccc34)c2O[C@H]1CN(C)C(=O)Nc1ccc(C(F)(F)F)cc1`: “active”.
Turning to `COc1cccc(S(=O)(=O)N[C@H]2CC[C@H](CCn3cc(-c4ccccc4OC)nn3)O[C@H]2CO)c1`, the cytotoxicity call was “inactive”.
`C[C@@H]1CN([C@H](C)CO)C(=O)c2cc(C#Cc3cccc(F)c3)cnc2O[C@H]1CN(C)CC1CCOCC1`: the cytotoxicity call was “inactive”.
As for `C[C@H](CO)N1C[C@H](C)[C@@H](CN(C)S(=O)(=O)c2cn(C)cn2)Oc2ccc(NC(=O)C3CCCCC3)cc2CC1=O`, the cytotoxicity call was “inactive”.
With `COc1ccccc1C#Cc1cnc2c(c1)C(=O)N([C@@H](C)CO)C[C@@H](C)[C@@H](CN(C)S(=O)(=O)c1cn(C)cn1)O2` the entry was “inactive”.
On to `CCOC(=O)N(C)C[C@H]1OCc2cn(nn2)CCCC(=O)N([C@@H](C)CO)C[C@@H]1C`, for which the cytotoxicity call is “inactive”.
With `CCCNc1ncnc(N)c1[N+](=O)[O-]` the entry was “inactive”.
With `C[C@H](CO)N1C[C@H](C)[C@@H](CN(C)S(=O)(=O)c2ccc(Cl)cc2)OCCCC[C@H](C)Oc2ccc(NC(=O)c3ccccc3)cc2C1=O`, the cytotoxicity call was “inactive”.
As to `CC(C)c1c(O)ccc2c1CCC1C(C)(C=O)CCCC21C` (stereo unspecified), the cytotoxicity call was “inactive”.
On to `COc1ccc(NC(=O)Nc2ccc3c(c2)C(=O)N([C@H](C)CO)C[C@H](C)[C@H](CN(C)C(=O)Nc2c(C)noc2C)OCCCC[C@H](C)O3)cc1`, for which the cytotoxicity call is “inactive”.
Regarding `C[C@H](CO)N1C[C@H](C)[C@@H](CN(C)S(=O)(=O)c2cccs2)Oc2ccc(NS(=O)(=O)c3cccs3)cc2CC1=O`, the cytotoxicity call is “inactive”.
The same measure for `CO[C@@H]1CN(C)C(=O)c2ccc(NC(=O)NC(C)C)cc2OC[C@@H](C)N(Cc2ccc(-c3ccccn3)cc2)C[C@H]1C`: “inactive”; for `COc1ccccc1S(=O)(=O)N[C@H]1C=C[C@@H](CC(=O)N2CCN(C)CC2)O[C@H]1CO`: “inactive”.
On to `Cc1ccc(S(=O)(=O)Nc2ccc3c(c2)CC(=O)N([C@H](C)CO)C[C@H](C)[C@@H](CN(C)Cc2ccc(Cl)c(Cl)c2)O3)cc1`, for which the cytotoxicity call is “inactive”.
As for `COc1ccc(NC(=O)N(C)C[C@@H]2Oc3ncc(C#CCN(C)C)cc3C(=O)N([C@@H](C)CO)C[C@H]2C)cc1`, the cytotoxicity call is “inactive”.
Take `Cc1ccc(S(=O)(=O)N2C[C@H](O)COC[C@H]3O[C@@H](CC(=O)N[C@@H]4CCN(Cc5ccccc5)C4)CC[C@@H]32)cc1`: the cytotoxicity call is “inactive”.
As for `C[C@H](CO)N1C[C@H](C)[C@@H](CN(C)C(=O)Nc2ccc(F)cc2)OCCCC[C@H](C)Oc2ccc(NS(=O)(=O)c3cccs3)cc2C1=O`, the cytotoxicity call is “inactive”.
On to `C[C@H](CO)N1C[C@H](C)[C@@H](CN(C)Cc2ccc(-c3ccccc3)cc2)Oc2ccc(NC(=O)Nc3ccc(F)cc3)cc2C1=O`, for which the cytotoxicity call is “inactive”.
For the compound `COc1cc2c(=O)c(-c3ccc4c(c3)OCO4)coc2c2c1OC(C)(C)C=C2`, the cytotoxicity call was “inactive”.
Regarding `CC=Cc1ccc2n(c1=O)C[C@H]1[C@H](CO)[C@@H](C(=O)NCCc3cn(C)cn3)[C@@H]2N1C(=O)C1CC1`, the cytotoxicity call is “inactive”.
With `C[C@H](CO)N1C[C@H](C)[C@H](CN(C)C(=O)Nc2ccccc2)Oc2ccc(NC(=O)Nc3ccc(C(F)(F)F)cc3)cc2C1=O` the entry was “active”; with `C[C@H]1CN([C@@H](C)CO)C(=O)c2cc(NC(=O)Nc3ccc4c(c3)OCO4)ccc2O[C@H]1CN(C)Cc1ccc(Cl)c(Cl)c1`, “inactive”; with `C[C@@H]1CN([C@@H](C)CO)C(=O)Cc2cc(NC(=O)Nc3ccc(F)cc3)ccc2O[C@H]1CN(C)Cc1ccc(Cl)c(Cl)c1`, “active”.
Turning to `COc1ccc(COCC23Oc4ccccc4[C@H]([C@H]2CO)n2c(c4ccccc4c(-c4ccccc4)c2=O)N3C)cc1`, the cytotoxicity call is “inactive”.
Take `C[C@@H]1CN([C@H](C)CO)C(=O)c2cc(NS(=O)(=O)c3ccccc3)ccc2O[C@@H](C)CCCCO[C@@H]1CN(C)Cc1ccccc1`: the cytotoxicity call was “inactive”.
For the compound `O=C(C[C@@H]1C=C[C@@H](NC(=O)c2cccc(F)c2)[C@@H](CO)O1)NCCN1CCCC1`, the cytotoxicity call was “inactive”.
On to `CO[C@H]1O[C@@H](COC(C)=O)[C@@H](OC(C)=O)C(C#N)(C#N)[C@@H]1OC(C)=O`, for which the cytotoxicity call was “inactive”.
The same measure for `COc1ccc(CN(C)C[C@@H]2Oc3ccc(NS(=O)(=O)c4c(C)noc4C)cc3CC(=O)N([C@H](C)CO)C[C@H]2C)cc1`: “inactive”.
On to `Cc1ccc(C(=O)N(CCCN)[C@@H](c2oc3cc(Cl)ccc3c(=O)c2Cc2ccccc2)C(C)C)cc1`, for which the cytotoxicity call is “active”.
